Test results published in publication PMC7862700, “An all-to-all approach to the identification of sequence-specific readers for epigenetic DNA modifications on cytosine”.

What was measured:
Test in all cases: DAPPL (digital affinity profiling via proximity ligation, sequencing); 10 mM Tris-HCl pH 7.5, 50 mM NaCl, 1 mM DTT, 4% glycerol, room temperature, 30 min; GST-TFs on glutathione beads, 16-mer random dsDNA library, 0.1% formaldehyde crosslink after washing; high values mean tight binding
[1] = target: T1, FLI1 (Homo sapiens, UniProt Q01543 1-452); conditions: protein: recombinant; tags: N-terminal GST; dsDNA, one strand shown
T1 sequence: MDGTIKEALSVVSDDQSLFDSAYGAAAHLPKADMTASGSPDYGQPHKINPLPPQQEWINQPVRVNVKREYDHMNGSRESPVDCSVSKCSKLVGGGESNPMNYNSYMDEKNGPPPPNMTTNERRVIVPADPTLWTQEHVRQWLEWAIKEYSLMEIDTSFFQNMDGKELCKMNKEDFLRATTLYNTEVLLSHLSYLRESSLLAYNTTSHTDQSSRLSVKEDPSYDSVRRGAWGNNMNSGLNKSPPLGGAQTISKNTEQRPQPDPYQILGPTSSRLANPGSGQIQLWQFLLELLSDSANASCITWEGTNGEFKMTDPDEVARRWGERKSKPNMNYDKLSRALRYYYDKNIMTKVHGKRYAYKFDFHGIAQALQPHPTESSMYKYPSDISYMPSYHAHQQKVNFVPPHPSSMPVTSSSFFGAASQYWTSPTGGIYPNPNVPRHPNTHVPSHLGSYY
How it was run: (§1)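 Binding signal is given per hexamer as its read frequency for a factor divided by its frequency in the tag-only sample. GST-fused human transcription factors were expressed in yeast, captured on glutathione beads, barcoded with DNA and pooled with that sample, then incubated with 200 nmole of a 16-mer random double-stranded DNA library in Tris/NaCl/DTT/glycerol buffer for 30 min at room temperature. The pools were then washed, crosslinked, proximity-ligated, amplified by PCR and sequenced on an Illumina NextSeq500.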

[2] = target: T2, ELK1 (Homo sapiens, UniProt P19419 1-428); conditions: protein: recombinant; tags: N-terminal GST; dsDNA, one strand shown
T2 sequence: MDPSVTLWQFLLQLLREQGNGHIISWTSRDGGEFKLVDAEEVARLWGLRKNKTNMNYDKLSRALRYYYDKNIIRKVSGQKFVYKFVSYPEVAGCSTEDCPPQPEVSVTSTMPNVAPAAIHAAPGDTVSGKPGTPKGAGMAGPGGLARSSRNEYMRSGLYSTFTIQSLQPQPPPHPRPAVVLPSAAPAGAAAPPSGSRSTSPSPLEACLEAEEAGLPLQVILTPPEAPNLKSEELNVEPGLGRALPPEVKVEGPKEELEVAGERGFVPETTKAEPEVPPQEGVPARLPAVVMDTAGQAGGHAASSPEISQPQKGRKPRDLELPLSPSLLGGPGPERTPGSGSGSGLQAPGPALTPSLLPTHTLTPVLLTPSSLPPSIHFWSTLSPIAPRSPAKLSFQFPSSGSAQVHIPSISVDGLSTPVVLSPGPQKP
How it was run: as §1

[3] = target: T3, GABPA (Homo sapiens, UniProt Q06546 1-454); conditions: protein: recombinant; tags: N-terminal GST; dsDNA, one strand shown
T3 sequence: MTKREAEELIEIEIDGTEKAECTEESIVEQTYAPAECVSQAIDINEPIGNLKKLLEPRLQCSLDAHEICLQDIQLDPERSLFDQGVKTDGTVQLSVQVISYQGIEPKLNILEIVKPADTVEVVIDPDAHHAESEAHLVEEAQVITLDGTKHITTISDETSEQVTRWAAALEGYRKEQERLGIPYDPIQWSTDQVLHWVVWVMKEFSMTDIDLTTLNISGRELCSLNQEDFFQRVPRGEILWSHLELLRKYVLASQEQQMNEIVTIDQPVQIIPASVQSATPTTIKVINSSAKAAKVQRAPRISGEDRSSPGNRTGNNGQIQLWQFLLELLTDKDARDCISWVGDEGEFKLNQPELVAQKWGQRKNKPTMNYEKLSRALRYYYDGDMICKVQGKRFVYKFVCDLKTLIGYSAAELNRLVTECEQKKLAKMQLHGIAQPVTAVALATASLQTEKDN
How it was run: as §1

[4] = target: T4, ERG (Homo sapiens, UniProt P11308 1-479); conditions: protein: recombinant; tags: N-terminal GST; dsDNA, one strand shown
T4 sequence: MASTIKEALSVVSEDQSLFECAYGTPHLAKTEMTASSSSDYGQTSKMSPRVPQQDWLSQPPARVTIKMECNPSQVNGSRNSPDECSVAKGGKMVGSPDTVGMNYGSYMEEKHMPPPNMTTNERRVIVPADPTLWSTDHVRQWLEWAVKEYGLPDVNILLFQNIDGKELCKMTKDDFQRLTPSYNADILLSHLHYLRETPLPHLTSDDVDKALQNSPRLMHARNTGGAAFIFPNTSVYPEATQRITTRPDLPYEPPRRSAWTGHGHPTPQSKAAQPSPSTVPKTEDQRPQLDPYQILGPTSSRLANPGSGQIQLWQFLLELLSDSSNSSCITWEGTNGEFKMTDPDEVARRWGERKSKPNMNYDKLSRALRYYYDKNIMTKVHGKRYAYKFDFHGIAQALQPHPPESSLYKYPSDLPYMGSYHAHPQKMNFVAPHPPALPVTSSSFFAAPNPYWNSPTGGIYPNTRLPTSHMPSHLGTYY
How it was run: as §1

[5] = target: ELF1 (Homo sapiens, UniProt P32519 1-619); conditions: protein: recombinant; tags: N-terminal GST; dsDNA, one strand shown
Chain of ELF1 (P32519 whole entry): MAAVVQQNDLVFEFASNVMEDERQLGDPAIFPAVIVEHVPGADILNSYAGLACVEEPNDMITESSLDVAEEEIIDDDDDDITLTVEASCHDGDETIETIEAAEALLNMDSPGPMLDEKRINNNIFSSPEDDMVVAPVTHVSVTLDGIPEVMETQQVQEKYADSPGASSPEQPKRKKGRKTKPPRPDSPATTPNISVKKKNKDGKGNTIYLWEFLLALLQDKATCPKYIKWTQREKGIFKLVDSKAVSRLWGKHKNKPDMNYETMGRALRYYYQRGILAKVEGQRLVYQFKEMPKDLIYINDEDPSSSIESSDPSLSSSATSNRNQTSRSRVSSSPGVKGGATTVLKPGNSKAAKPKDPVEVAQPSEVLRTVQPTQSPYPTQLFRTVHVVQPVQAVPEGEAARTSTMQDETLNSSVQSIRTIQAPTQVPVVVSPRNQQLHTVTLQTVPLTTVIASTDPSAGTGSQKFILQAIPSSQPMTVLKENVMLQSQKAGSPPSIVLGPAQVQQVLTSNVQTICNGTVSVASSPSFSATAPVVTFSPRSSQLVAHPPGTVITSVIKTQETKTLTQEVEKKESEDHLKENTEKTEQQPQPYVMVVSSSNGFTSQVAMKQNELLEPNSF
How it was run: as §1

[6] = target: T5, EHF (Homo sapiens, UniProt Q9NZC4 1-300); conditions: protein: recombinant; tags: N-terminal GST; dsDNA, one strand shown
T5 sequence: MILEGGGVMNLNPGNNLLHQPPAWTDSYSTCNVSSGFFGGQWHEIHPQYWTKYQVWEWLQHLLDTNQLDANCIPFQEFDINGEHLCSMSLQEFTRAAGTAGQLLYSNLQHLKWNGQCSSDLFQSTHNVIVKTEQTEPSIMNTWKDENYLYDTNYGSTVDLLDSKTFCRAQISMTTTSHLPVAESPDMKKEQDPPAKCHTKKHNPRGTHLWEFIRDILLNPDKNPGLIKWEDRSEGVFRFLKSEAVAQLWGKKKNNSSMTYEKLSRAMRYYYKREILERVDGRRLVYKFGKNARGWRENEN
How it was run: as §1

[7] = target: SPI1 (Homo sapiens, UniProt P17947 1-270); conditions: protein: recombinant; tags: N-terminal GST; dsDNA, one strand shown
How it was run: as §1

[8] = target: SPIB (Homo sapiens, UniProt Q01892 1-262); conditions: protein: recombinant; tags: N-terminal GST; dsDNA, one strand shown
Chain of SPIB (Q01892 whole entry): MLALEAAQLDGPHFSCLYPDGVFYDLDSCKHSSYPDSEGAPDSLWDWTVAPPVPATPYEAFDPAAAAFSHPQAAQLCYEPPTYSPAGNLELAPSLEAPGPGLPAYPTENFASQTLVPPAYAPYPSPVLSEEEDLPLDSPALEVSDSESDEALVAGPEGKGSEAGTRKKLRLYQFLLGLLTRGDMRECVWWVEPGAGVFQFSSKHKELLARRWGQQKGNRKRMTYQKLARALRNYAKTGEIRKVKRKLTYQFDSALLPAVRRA
How it was run: as §1

[9] = target: T6, ELK3 (Homo sapiens, UniProt P41970 1-407); conditions: protein: recombinant; tags: N-terminal GST; dsDNA, one strand shown
T6 sequence: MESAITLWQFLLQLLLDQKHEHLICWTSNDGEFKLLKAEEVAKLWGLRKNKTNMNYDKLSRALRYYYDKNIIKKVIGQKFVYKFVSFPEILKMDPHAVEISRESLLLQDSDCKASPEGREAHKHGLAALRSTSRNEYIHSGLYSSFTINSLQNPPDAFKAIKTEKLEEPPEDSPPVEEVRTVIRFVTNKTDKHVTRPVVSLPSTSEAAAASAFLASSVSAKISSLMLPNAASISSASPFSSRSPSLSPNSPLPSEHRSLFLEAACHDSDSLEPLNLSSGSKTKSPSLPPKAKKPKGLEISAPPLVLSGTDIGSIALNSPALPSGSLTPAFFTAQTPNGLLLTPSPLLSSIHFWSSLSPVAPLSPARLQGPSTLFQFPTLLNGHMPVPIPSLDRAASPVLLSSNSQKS
How it was run: as §1

[10] = target: T7, FEV (Homo sapiens, UniProt Q99581 1-238); conditions: protein: recombinant; tags: N-terminal GST; dsDNA, one strand shown
T7 sequence: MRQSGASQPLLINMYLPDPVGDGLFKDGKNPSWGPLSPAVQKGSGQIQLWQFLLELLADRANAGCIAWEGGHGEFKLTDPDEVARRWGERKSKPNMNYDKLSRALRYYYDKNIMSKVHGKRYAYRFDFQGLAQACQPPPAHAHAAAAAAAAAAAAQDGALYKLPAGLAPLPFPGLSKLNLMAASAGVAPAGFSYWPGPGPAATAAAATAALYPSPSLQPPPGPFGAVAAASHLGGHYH
How it was run: as §1

[11] = target: ETV5 (Homo sapiens, UniProt P41161 1-510); conditions: protein: recombinant; tags: N-terminal GST; dsDNA, one strand shown
Chain of ETV5 (P41161 whole entry): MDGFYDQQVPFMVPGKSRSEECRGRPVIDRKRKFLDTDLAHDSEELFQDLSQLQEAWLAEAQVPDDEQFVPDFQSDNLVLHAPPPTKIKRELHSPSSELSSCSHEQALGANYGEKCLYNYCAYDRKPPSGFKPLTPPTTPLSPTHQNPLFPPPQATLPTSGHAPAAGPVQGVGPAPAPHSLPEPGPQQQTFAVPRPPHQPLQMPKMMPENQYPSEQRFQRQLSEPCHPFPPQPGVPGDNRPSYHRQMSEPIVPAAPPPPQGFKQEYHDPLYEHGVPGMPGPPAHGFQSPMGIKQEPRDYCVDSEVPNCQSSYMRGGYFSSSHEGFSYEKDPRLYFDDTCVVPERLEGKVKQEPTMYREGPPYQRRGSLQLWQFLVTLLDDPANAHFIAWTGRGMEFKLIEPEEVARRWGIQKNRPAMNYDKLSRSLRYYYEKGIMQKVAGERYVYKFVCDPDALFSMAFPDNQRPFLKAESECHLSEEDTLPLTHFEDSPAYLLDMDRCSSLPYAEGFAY
How it was run: as §1

[12] = target: HSF1 (Homo sapiens, UniProt Q00613 1-529); conditions: protein: recombinant; tags: N-terminal GST; chain copies: 3; dsDNA, one strand shown
Chain of HSF1 (Q00613 whole entry): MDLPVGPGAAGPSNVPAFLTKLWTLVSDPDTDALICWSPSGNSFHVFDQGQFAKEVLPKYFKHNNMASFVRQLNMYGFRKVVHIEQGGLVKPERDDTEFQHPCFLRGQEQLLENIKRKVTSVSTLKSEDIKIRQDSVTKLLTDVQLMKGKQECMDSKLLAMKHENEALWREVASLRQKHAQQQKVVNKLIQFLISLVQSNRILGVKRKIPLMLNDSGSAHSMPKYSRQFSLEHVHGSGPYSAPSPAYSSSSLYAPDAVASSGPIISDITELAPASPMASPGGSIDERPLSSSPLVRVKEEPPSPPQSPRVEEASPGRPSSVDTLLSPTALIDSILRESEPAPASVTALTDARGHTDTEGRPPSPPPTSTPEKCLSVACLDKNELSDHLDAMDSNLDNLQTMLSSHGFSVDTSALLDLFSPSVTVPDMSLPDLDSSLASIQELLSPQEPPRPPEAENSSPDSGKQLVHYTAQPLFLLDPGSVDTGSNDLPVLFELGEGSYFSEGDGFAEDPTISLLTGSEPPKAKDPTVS
How it was run: as §1

[13] = target: T8, SPIC (Homo sapiens, UniProt Q8N5J4 1-248); conditions: protein: recombinant; tags: N-terminal GST; dsDNA, one strand shown
T8 sequence: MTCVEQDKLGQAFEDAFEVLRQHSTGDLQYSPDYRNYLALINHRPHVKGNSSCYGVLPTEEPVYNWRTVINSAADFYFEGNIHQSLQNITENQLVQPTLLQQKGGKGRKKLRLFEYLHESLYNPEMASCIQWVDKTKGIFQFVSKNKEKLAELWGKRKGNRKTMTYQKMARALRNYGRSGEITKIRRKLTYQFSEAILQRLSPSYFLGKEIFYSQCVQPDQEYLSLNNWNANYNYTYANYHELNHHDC
How it was run: as §1

[14] = target: ELF4 (Homo sapiens, UniProt Q99607 1-663); conditions: protein: recombinant; tags: N-terminal GST; dsDNA, one strand shown
Chain of ELF4 (Q99607 whole entry): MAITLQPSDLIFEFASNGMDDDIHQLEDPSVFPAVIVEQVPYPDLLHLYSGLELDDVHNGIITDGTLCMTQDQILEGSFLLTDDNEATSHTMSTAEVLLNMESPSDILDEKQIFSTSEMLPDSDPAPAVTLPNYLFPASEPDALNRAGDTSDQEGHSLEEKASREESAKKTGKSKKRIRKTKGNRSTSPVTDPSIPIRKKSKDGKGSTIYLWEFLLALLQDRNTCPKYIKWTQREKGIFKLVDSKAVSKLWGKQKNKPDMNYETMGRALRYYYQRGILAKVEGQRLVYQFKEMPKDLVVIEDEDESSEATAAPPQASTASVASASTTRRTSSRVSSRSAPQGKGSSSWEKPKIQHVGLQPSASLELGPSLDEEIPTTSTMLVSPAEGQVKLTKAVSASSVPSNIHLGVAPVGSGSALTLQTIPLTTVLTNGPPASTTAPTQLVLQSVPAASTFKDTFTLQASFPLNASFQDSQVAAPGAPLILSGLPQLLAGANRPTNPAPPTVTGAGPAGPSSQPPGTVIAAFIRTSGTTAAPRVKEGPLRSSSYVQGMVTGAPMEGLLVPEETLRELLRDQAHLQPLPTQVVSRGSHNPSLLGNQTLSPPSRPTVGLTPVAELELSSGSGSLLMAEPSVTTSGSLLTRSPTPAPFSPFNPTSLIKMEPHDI
How it was run: as §1

[15] = target: T9, ELK4 (Homo sapiens, UniProt P28324-2 1-405); conditions: protein: recombinant; tags: N-terminal GST; dsDNA, one strand shown
T9 sequence: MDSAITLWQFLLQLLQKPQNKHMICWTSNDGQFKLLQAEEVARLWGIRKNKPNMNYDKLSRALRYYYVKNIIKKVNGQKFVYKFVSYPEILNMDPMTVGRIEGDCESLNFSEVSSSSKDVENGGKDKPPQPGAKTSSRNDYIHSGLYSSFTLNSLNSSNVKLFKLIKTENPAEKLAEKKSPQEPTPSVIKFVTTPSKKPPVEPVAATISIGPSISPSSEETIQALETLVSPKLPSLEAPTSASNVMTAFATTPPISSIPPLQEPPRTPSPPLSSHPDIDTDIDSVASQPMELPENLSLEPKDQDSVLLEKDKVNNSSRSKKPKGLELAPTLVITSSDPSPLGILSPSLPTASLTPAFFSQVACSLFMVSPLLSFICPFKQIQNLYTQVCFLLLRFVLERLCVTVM
How it was run: as §1

[16] = target: T10, ETV2 (Homo sapiens, UniProt O00321 1-342); conditions: protein: recombinant; tags: N-terminal GST; dsDNA, one strand shown
T10 sequence: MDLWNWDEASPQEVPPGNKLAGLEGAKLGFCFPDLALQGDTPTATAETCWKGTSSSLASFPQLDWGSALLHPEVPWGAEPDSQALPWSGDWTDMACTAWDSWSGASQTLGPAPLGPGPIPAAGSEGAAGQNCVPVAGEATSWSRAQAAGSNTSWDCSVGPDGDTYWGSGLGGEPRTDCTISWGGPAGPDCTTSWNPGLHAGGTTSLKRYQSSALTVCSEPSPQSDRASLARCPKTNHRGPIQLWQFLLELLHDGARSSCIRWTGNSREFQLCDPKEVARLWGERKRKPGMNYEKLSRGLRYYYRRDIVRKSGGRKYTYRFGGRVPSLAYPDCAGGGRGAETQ
How it was run: as §1

[17] = target: T11, ELF3 (Homo sapiens, UniProt P78545 1-371); conditions: protein: recombinant; tags: N-terminal GST; dsDNA, one strand shown
T11 sequence: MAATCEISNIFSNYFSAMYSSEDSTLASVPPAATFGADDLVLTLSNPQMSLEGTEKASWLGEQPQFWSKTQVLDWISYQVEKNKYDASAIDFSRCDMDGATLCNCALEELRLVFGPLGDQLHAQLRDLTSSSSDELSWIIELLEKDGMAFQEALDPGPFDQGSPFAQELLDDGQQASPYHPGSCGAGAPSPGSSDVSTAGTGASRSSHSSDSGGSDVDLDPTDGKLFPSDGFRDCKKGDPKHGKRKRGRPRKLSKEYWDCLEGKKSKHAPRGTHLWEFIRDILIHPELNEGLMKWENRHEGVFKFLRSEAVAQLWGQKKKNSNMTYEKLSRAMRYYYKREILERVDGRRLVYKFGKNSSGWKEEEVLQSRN
How it was run: as §1

[18] = target: CRX (Homo sapiens, UniProt O43186 1-299); conditions: protein: recombinant; tags: N-terminal GST; dsDNA, one strand shown
Chain of CRX (O43186 whole entry): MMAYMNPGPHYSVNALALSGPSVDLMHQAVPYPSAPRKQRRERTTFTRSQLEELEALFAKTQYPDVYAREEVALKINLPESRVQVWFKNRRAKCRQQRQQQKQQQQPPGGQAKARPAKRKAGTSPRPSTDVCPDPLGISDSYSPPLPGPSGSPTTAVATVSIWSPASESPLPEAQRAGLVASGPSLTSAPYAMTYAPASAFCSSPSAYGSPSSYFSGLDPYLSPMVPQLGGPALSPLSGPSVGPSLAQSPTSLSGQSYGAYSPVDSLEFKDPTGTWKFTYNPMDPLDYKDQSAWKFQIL
How it was run: as §1

[19] = target: ETV1 (Homo sapiens, UniProt P50549 1-477); conditions: protein: recombinant; tags: N-terminal GST; dsDNA, one strand shown
Chain of ETV1 (P50549 whole entry): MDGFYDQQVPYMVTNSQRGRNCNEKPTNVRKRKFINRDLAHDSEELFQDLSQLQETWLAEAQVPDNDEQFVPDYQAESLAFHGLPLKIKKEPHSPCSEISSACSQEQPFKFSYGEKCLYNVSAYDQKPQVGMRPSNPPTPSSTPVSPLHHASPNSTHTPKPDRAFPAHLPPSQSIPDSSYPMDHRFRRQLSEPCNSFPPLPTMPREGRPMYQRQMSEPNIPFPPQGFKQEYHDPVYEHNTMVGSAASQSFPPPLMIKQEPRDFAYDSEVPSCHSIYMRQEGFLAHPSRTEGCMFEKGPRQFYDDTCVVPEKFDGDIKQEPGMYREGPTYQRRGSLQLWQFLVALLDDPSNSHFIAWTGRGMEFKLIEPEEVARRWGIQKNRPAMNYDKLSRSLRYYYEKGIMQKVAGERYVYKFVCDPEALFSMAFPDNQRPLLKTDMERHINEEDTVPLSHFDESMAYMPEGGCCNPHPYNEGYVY
How it was run: as §1

TATTAC
binding signal [1]: 1.24 fold enrichment (6-mer frequency, TF over GST control)
binding signal [2]: 1.2 fold enrichment (6-mer frequency, TF over GST control)
binding signal [3]: 1.09 fold enrichment (6-mer frequency, TF over GST control)
binding signal [4]: 1.16 fold enrichment (6-mer frequency, TF over GST control)
binding signal [5]: 1.19 fold enrichment (6-mer frequency, TF over GST control)
binding signal [6]: 1.19 fold enrichment (6-mer frequency, TF over GST control)
binding signal [7]: 1.12 fold enrichment (6-mer frequency, TF over GST control)
binding signal [8]: 1.21 fold enrichment (6-mer frequency, TF over GST control)
binding signal [9]: 1.16 fold enrichment (6-mer frequency, TF over GST control)
binding signal [10]: 1.16 fold enrichment (6-mer frequency, TF over GST control)
binding signal [11]: 1.28 fold enrichment (6-mer frequency, TF over GST control)
binding signal [12]: 1.33 fold enrichment (6-mer frequency, TF over GST control)
binding signal [13]: 1.24 fold enrichment (6-mer frequency, TF over GST control)
binding signal [14]: 1.2 fold enrichment (6-mer frequency, TF over GST control)
binding signal [15]: 1.31 fold enrichment (6-mer frequency, TF over GST control)
binding signal [16]: 1.27 fold enrichment (6-mer frequency, TF over GST control)
binding signal [17]: 1.16 fold enrichment (6-mer frequency, TF over GST control)
binding signal [18]: 1.79 fold enrichment (6-mer frequency, TF over GST control)
binding signal [19]: 1.27 fold enrichment (6-mer frequency, TF over GST control)
